Autofluor 339: intrinsic fluorescence of library compounds, ex339/em460 – biochemical, MLSMR library, data from DPM-DC assay, artefact control, profiling panel | compound autofluorescence, ex339/em460 nm, NADH buffer; active compounds read high; 1 = no-compound wells, NADH background | fluorescence fold increase at 10 µM | hit rate 5.5% among 65,000;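 active means at 10 µM, mean starting fluorescence two-fold or more over control wells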;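 further: signal is the first read of a kinetic run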
PMK inhibit: S. pneumoniae PMK inhibitors, primary screen, biochemical, mevalonate pathway, pilot trial included | inhibition, % at 10 µM | AID 539, 2006 | purified PMK, PK/LDH-coupled NADH absorbance 340 nm | hit rate 0.49% among 65,000;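 active means top-ranked compounds by inhibition in the single 10 µM screen, taking a fixed number of the strongest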;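 further: 0% = full reaction with DMSO carrier and 100% = background rate without enzyme reaction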
Spn MK inh: S. pneumoniae MK inhibitors, primary screen, biochemical, PK/LDH-coupled NADH absorbance; mevalonate kinase [Streptococcus pneumoniae D39]; hit rate 0.48% among 65,000; inhibition, % at 10 µM; purified MK, PK/LDH-coupled NADH absorbance 340 nm;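 active means ranked among the strongest by inhibition in the single 10 µM screen, a fixed top-ranked set picked for dose follow-up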
DPM-DC inhibit: S. pneumoniae DPM-DC inhibitors, primary screen, biochemical, PK/LDH-coupled NADH fluorescence | hit rate 0.49% among 65,000 | calls only at 10 µM | diphosphomevalonate decarboxylase (Streptococcus pneumoniae D39) | purified DPM-DC | AID 556, 2006;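 active means the 320 compounds with the highest percent inhibition in the single-dose primary screen, excluding strongly autofluorescent ones, cut at about 32% in these data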;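 further: kinetic rate of NADH fluorescence loss reporting ADP formed by the decarboxylase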
NADH enzymes: inhibitors of PK/LDH coupling enzymes, profiling panel, artefact control, biochemical, MLSMR library; IC50, µM (doses to about 10 µM), without a hit: at the top dose inhibition; hit rate 0.02% among 65,000; coupled PK/LDH NADH assays, four targets;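 active means single-dose screening hits from any of four coupled enzyme assays that gave an IC50 when retested across doses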;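 further: the DPM-DC format reads NADH fluorescence rather than 340 nm absorbance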
Abs 340nm: compound light absorbance at 340 nm, profiling panel, artefact control, biochemical, MLSMR library, data from PS, PMK, MK assays. 65,000 tested, under 10 active. compound absorbance at 340 nm, fold over control. AID 708, 2007. fold change at 10 µM;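 active means at 10 µM dose, initial 340 nm absorbance at least 2 fold that of control wells; inactive means change under 2 fold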;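 further: initial absorbance extrapolated from kinetic A340 decline of NADH oxidation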
An asterisk follows results filed as active; i = inactive; · = no result shown; + = active, no number. The list is not random: actives were taken first. Their share in the collection is about 6.8%.

SMILES	Autofluor 339	PMK inhibit	Spn MK inh	DPM-DC inhibit	NADH enzymes	Abs 340nm
Cc1ccc2nc3c(cc(C#N)c(=O)n3CCN3CCOCC3)c(=O)n2c1	3.01*	1.0	7.0	i	9.0%	1.02
Cc1cc2nc(-c3ccc(NC(=O)C(C)C)cc3)oc2cc1C	2.19*	0.0	0.0	·	0.0%	1.13
CCC(=O)N1CCc2cc(S(=O)(=O)N3CCN(c4ccccn4)CC3)ccc21	1.13	9.0	0.0	i	4.0%	1.05
COC(=O)CSc1nc(N2CCOCC2)c2c(c1C#N)CC(C)(C)N(C)C2	2.12*	6.0	13.0	i	11.0%	1.05
CC(C)(C)c1ccccc1OCCCCCNCCO	1.08	52.0*	44.0*	i	32.0%	1.04
CCc1ccc(NC(=O)c2ccc3c(c2)C(=O)N(Cc2ccco2)C3=O)cc1	1.16	1.0	3.0	i	1.0%	1.06
CCCc1nnc2n1N=C(c1ccc(-c3cc(Cl)ccc3Cl)o1)CS2	1.03	0.0	10.0	i	3.0%	1.02
COc1cccc(CNc2nc3nc(C)c(Cl)c(C)n3n2)c1	2.32*	9.0	3.0	·	3.0%	1.04
COC(=O)c1ccc2c(=O)n(CCCCCC(=O)NCc3ccccn3)c(=O)[nH]c2c1	2.52*	15.0	2.0	i	11.0%	1.01
Cc1nn(Cc2ccccc2)c2c1C(c1ccco1)C(C#N)=C(N)O2 (stereo not given)	1.03	9.0	15.0	i	8.0%	1.1
CN1CCN(C(=O)CSc2nc(-c3cccs3)cc(-c3cccs3)c2C#N)CC1	2.84*	0.0	7.0	i	6.0%	1.12
C#CCSc1nc(-c2cccs2)ccc1C#N	1.85	14.0	2.0	i	2.0%	1.04
CCOC(=O)c1cc2c(=O)[nH]ccc2nc1C	3.66*	12.0	2.0	·	7.0%	1.05
CCOC(=O)c1c(COc2ccccc2)oc2ccc(O)cc12	1.12	0.0	4.0	i	1.0%	1.04
Nc1c(C(=O)NCCN2CCOCC2)c2nc3ccccc3nc2n1-c1ccccc1	3.91*	5.0	10.0	·	8.0%	1.01
CCOC(=O)C(NC(=O)c1ccccc1)=C1C=C(C)OC(C)=C1	1.05	5.0	5.0	i	3.0%	1.19
COc1ccc(CCn2c(=N)c(C(=O)N3CCN(C)CC3)cc3c(=O)n4ccccc4nc32)cc1	1.6	11.0	15.0	i	9.0%	1.09
Clc1ccc(OCCCn2cncn2)cc1Cl	1.01	5.0	7.0	i	3.0%	1.01
CS(=O)(=O)N1CCN(C(=O)c2cc(-c3cccs3)nc3ccccc23)CC1	3.86*	3.0	11.0	·	7.0%	1.14
CC(Sc1nnc(-c2cc3ccccc3o2)n1-c1ccccc1)C(=O)O (stereo not given)	1.09	3.0	3.0	i	2.0%	1
CC(C)C(=O)N1CCN(c2nc(-c3ccccc3)c3c(c2C#N)CCCC3)CC1	2.25*	2.0	3.0	·	4.0%	1
COc1ccc(Cl)cc1S(=O)(=O)N1CCN(C(=O)c2ccco2)CC1	1.18	0.0	10.0	i	10.0%	0.98
C=CCn1c(-c2ccccc2)nc2nc3ccccc3nc21	2.11*	21.0	0.0	·	11.0%	1.2
O=C(O)CCc1nc2ccccc2n(CCc2ccccc2)c1=O	2.33*	6.0	0.0	i	2.0%	1.05
O=C(CSc1nnc2ccccn12)Nc1ccccc1C(=O)NC1CC1	0.94	14.0	0.0	+	17.0%	1.01
SMILES	Autofluor 339	PMK inhibit	Spn MK inh	DPM-DC inhibit	NADH enzymes	Abs 340nm
COc1ccc(C(=O)Nc2ccc(S(=O)(=O)N3CCCCC3)cc2)cc1OC	1.12	0.0	0.0	i	0.0%	1.06
C=CCn1c(SCC(=O)NCCOC)nc2scc(-c3ccco3)c2c1=O	1.1	11.0	0.0	i	4.0%	1.09
O=C(Nc1cc(=O)c2ccccc2o1)N1CCCCC1	1.18	0.0	11.0	i	4.0%	1.11
CCCOc1ccccc1C1C(C(=O)OC)=CN(C(C)C)C=C1C(=O)OC	3.87*	7.0	9.0	·	8.0%	1.06
CCc1cc(=O)oc2cc(OC(C)=O)cc(OC(C)=O)c12	2.41*	0.0	7.0	·	2.0%	1
CCC(Sc1nccn1C)C(=O)Nc1nnc(C)s1 (stereo not given)	1.05	13.0	7.0	i	7.0%	1.03
CC1CN(C(=O)c2cc3c(=O)n4ccccc4nc3s2)CC(C)O1 (stereo not given)	4.87*	18.0	0.0	·	9.0%	1.12
O=C1C(=O)N(CCOCCO)C(c2ccccn2)/C1=C(\O)c1ccccc1 (stereo not given)	1	13.0	0.0	i	4.0%	1.14
Cc1c(NS(=O)(=O)c2ccc3c(c2)c(=O)n(C)c(=O)n3C)c(=O)n(-c2ccccc2)n1C	1.07	0.0	4.0	i	4.0%	1.01
C=CCn1c(=O)c2ccccc2n2c(SCc3csc(-c4ccccc4)n3)nnc12	1.08	12.0	3.0	i	5.0%	0.97
O=C(O)CCSc1nc2ccccc2s1	1.13	4.0	0.0	i	1.0%	1.06
c1ccc(C2(c3ccccc3)OCC(Cn3cncn3)O2)cc1 (stereo not given)	1.12	9.0	0.0	i	3.0%	1
O=C(CSc1nc2ccccc2nc1SCC(=O)N1CCOCC1)N1CCOCC1	1.04	0.0	0.0	i	1.0%	1.12
CCOc1cc(NC(=O)c2ccco2)c(OCC)cc1NC(=O)c1cc(OC)c(OC)c(OC)c1	3.99*	3.0	7.0	·	5.0%	1.06
COc1ccc(-c2c(C)oc3cc(O)cc(O)c3c2=O)cc1OC	1.05	0.0	7.0	i	3.0%	1.09
COC(=O)c1[nH]c2cccc(OC)c2c1NC(=O)CCN1CCN(c2cccc(Cl)c2)CC1	2.56*	13.0	9.0	i	12.0%	1.02
O=C(NCCn1ccc2ccccc21)c1ccc2c(c1)OCO2	2.13*	6.0	5.0	·	6.0%	1.05
CC(C)c1cc(NCCCN2CCOCC2)n2c(nc3ccccc32)c1C#N	2.3*	0.0	0.0	·	0.0%	1.08
NC(=O)c1cnn2c(C(F)(F)F)cc(-c3ccccc3)nc12	2.15*	5.0	18.0	i	14.0%	1.14
COc1nc(Nc2ccc(-c3nc4ccccc4o3)cc2)nc(N2CCOCC2)n1	3.68*	0.0	8.0	·	4.0%	1.1
Cc1ccc2oc(=O)c3cc(C(=O)NCc4ccco4)sc3c2c1	2.02*	9.0	4.0	·	7.0%	1.14
CCOC(=O)N1CCN(S(=O)(=O)c2ccc(C(=O)Nc3nc4ccc(F)cc4s3)cc2)CC1	4.62*	22.0	8.0	·	15.0%	1.07

Source: PubChem
